Data as given in PubChem BioAssay (NCI).
Values joined by “and” are separate entries in the source; they are usually repeats but may differ in a detail not shown here. Equal values may be shown once. The panel holds about 83,000 compounds, 20% with a hit somewhere; the sample as a whole holds those more often.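 Values shown are percent growth following 48 h exposure of cells in 96-well plates to a single concentration of compound; below 10 was considered active.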 Values without a mark were called inactive. Active and inactive are the calls of the source.

Tests used:
Test in all cases: NCI-60 one-dose screen, 48 h (100 = growth as untreated, 0 = no growth, -100 = all killed)
[1] = test system: DU-145 prostate
[2] = test system: K-562 leukemia
[3] = test system: MALME-3M melanoma
[4] = test system: MDA-MB-231 breast
[5] = test system: RXF 393 renal
[6] = test system: SF-268 CNS
[7] = test system: SF-295 CNS
[8] = test system: SF-539 CNS
[9] = test system: UACC-257 melanoma
[10] = test system: M14 melanoma

**Q.** `Cc1ccnc(NC(c2ccccc2)c2ccc3cccnc3c2O)c1` (stereo not drawn) was tested. Which growth ([1]; 10 µM unless noted) did it give?
**A.** 47.8%

**Q.** And the growth ([2]; 10 µM unless noted)?
**A.** 21.4%

**Q.** What about the growth ([3]; 10 µM unless noted) of the same molecule?
**A.** 62.4%

**Q.** What about the growth ([4]; 10 µM unless noted) of the same molecule?
**A.** 48.5%

**Q.** And the growth ([5]; 10 µM unless noted)?
**A.** 66.9%

**Q.** And the growth ([6]; 10 µM unless noted)?
**A.** 34.7%

**Q.** And the growth ([7]; 10 µM unless noted)?
**A.** 26%

**Q.** And the growth ([8]; 10 µM unless noted)?
**A.** 24.7%

**Q.** And the growth ([9]; 10 µM unless noted)?
**A.** 41.7%

**Q.** What about the growth ([10]; 10 µM unless noted) of the same molecule?
**A.** 36.8%

**Q.** How did the growth ([1]; 10 µM unless noted) turn out when `N#Cc1ccc([N+](=O)[O-])o1` was run?
**A.** 111%

**Q.** What about the growth ([2]; 10 µM unless noted) of the same molecule?
**A.** 105%

**Q.** What about the growth ([3]; 10 µM unless noted) of the same molecule?
**A.** 118%

**Q.** And the growth ([4]; 10 µM unless noted)?
**A.** 105%

**Q.** What about the growth ([5]; 10 µM unless noted) of the same molecule?
**A.** 113%

**Q.** And the growth ([6]; 10 µM unless noted)?
**A.** 103%

**Q.** What about the growth ([7]; 10 µM unless noted) of the same molecule?
**A.** 99.6%

**Q.** What about the growth ([8]; 10 µM unless noted) of the same molecule?
**A.** 101%

**Q.** And the growth ([9]; 10 µM unless noted)?
**A.** 79.7%

**Q.** What about the growth ([10]; 10 µM unless noted) of the same molecule?
**A.** 97.9%

**Q.** For `C=CCOc1ccc(N=NC(C#N)C#N)cc1`, which growth ([1]; 10 µM unless noted) is on record?
**A.** 77.8%

**Q.** What about the growth ([2]; 10 µM unless noted) of the same molecule?
**A.** 38.2%

**Q.** And the growth ([3]; 10 µM unless noted)?
**A.** 3.69% (active)

**Q.** What about the growth ([4]; 10 µM unless noted) of the same molecule?
**A.** 69.7%

**Q.** What about the growth ([5]; 10 µM unless noted) of the same molecule?
**A.** 51.1%

**Q.** And the growth ([6]; 10 µM unless noted)?
**A.** 102%

**Q.** And the growth ([7]; 10 µM unless noted)?
**A.** 92.7%

**Q.** And the growth ([8]; 10 µM unless noted)?
**A.** 87%

**Q.** What about the growth ([9]; 10 µM unless noted) of the same molecule?
**A.** 42.1%

**Q.** And the growth ([10]; 10 µM unless noted)?
**A.** 66.4%

**Q.** `O=C(/C=C\c1ccccc1)N1c2ccccc2CC1c1c[nH]c2ccccc12` (stereo not drawn) was tested. Which growth ([1]; 10 µM unless noted) did it give?
**A.** 89.7%

**Q.** What about the growth ([2]; 10 µM unless noted) of the same molecule?
**A.** 65.9%

**Q.** What about the growth ([3]; 10 µM unless noted) of the same molecule?
**A.** 85.4%

**Q.** What about the growth ([4]; 10 µM unless noted) of the same molecule?
**A.** 60.8%

**Q.** What about the growth ([5]; 10 µM unless noted) of the same molecule?
**A.** 93.4%

**Q.** What about the growth ([6]; 10 µM unless noted) of the same molecule?
**A.** 75.2%

**Q.** What about the growth ([7]; 10 µM unless noted) of the same molecule?
**A.** 68.7%

**Q.** What about the growth ([8]; 10 µM unless noted) of the same molecule?
**A.** 95.1%

**Q.** What about the growth ([9]; 10 µM unless noted) of the same molecule?
**A.** 88.8%

**Q.** And the growth ([10]; 10 µM unless noted)?
**A.** 71.6%

**Q.** Which growth ([1]; 10 µM unless noted) does the source give for `CCCCCCC(C)c1ccccc1O` (stereo not drawn) (tested in a mixture with another compound) here?
**A.** 116%

**Q.** What about the growth ([2]; 10 µM unless noted) of the same molecule?
**A.** 106%

**Q.** What about the growth ([3]; 10 µM unless noted) of the same molecule?
**A.** 106%

**Q.** What about the growth ([4]; 10 µM unless noted) of the same molecule?
**A.** 104%

**Q.** What about the growth ([5]; 10 µM unless noted) of the same molecule?
**A.** 113%

**Q.** What about the growth ([6]; 10 µM unless noted) of the same molecule?
**A.** 112%

**Q.** What about the growth ([7]; 10 µM unless noted) of the same molecule?
**A.** 116%

**Q.** What about the growth ([8]; 10 µM unless noted) of the same molecule?
**A.** 99.3%

**Q.** And the growth ([9]; 10 µM unless noted)?
**A.** 117%

**Q.** What about the growth ([10]; 10 µM unless noted) of the same molecule?
**A.** 111%

**Q.** For `O=C(Nc1c(Cl)cccc1Cl)Oc1cccc2cccnc12`, which growth ([1]; 10 µM) is on record?
**A.** 82.5%

**Q.** What about the growth ([1]; 100 µM) of the same molecule?
**A.** 49.1%

**Q.** What about the growth ([2]; 10 µM) of the same molecule?
**A.** 11.3%

**Q.** And the growth ([2]; 100 µM)?
**A.** 11.1%

**Q.** And the growth ([3]; 10 µM)?
**A.** 52.8%

**Q.** And the growth ([3]; 100 µM)?
**A.** 47.5%

**Q.** What about the growth ([4]; 10 µM) of the same molecule?
**A.** 49.5%

**Q.** What about the growth ([4]; 100 µM) of the same molecule?
**A.** 20.4%

**Q.** And the growth ([5]; 10 µM)?
**A.** 73.3%

**Q.** What about the growth ([5]; 100 µM) of the same molecule?
**A.** 64.4%

**Q.** What about the growth ([6]; 10 µM) of the same molecule?
**A.** 51.4%

**Q.** What about the growth ([6]; 100 µM) of the same molecule?
**A.** 21.7%

**Q.** And the growth ([7]; 10 µM)?
**A.** -11.3% (active)

**Q.** What about the growth ([7]; 100 µM) of the same molecule?
**A.** 19.6%

**Q.** What about the growth ([8]; 10 µM) of the same molecule?
**A.** 28.2%

**Q.** And the growth ([8]; 100 µM)?
**A.** 22.9%

**Q.** What about the growth ([9]; 10 µM unless noted) of the same molecule?
**A.** -8.59% [100 µM] (active)

**Q.** And the growth ([10]; 10 µM)?
**A.** 40%

**Q.** And the growth ([10]; 100 µM)?
**A.** 12.3%

**Q.** With `COc1ccc(-c2cscc2N)cc1` as the molecule, how does the growth ([1]; 10 µM) read?
**A.** 83.3%

**Q.** And the growth ([1]; 100 µM)?
**A.** 69.8%

**Q.** What about the growth ([2]; 10 µM) of the same molecule?
**A.** 54.4%

**Q.** And the growth ([2]; 100 µM)?
**A.** 22.9%

**Q.** What about the growth ([3]; 10 µM) of the same molecule?
**A.** 138%

**Q.** And the growth ([3]; 100 µM)?
**A.** 66.9%

**Q.** And the growth ([4]; 10 µM)?
**A.** 55.3%

**Q.** And the growth ([4]; 100 µM)?
**A.** 50.8%

**Q.** And the growth ([5]; 10 µM)?
**A.** 106%

**Q.** What about the growth ([5]; 100 µM) of the same molecule?
**A.** 89.5%

**Q.** And the growth ([6]; 10 µM)?
**A.** 91%

**Q.** What about the growth ([6]; 100 µM) of the same molecule?
**A.** 41.3%

**Q.** What about the growth ([7]; 10 µM) of the same molecule?
**A.** 54.1%

**Q.** And the growth ([7]; 100 µM)?
**A.** 40.9%

**Q.** And the growth ([8]; 10 µM)?
**A.** 78.7%

**Q.** And the growth ([8]; 100 µM)?
**A.** 44.3%

**Q.** And the growth ([9]; 10 µM unless noted)?
**A.** 41.2% [100 µM]

**Q.** What about the growth ([10]; 10 µM) of the same molecule?
**A.** 76.1%

**Q.** And the growth ([10]; 100 µM)?
**A.** 43.4%

**Q.** Which growth ([1]; 10 µM) does the source give for `O=C(O)c1c(Cl)c(Cl)c(Cl)c(Cl)c1-c1c2cc(I)c(=O)c(I)c-2oc2c(I)c(O)c(I)cc12` here?
**A.** 93.5% and 95.2% and 112%

**Q.** And the growth ([1]; 100 µM)?
**A.** 59%

**Q.** And the growth ([2]; 10 µM)?
**A.** 112% and 113% and 92.3%

**Q.** What about the growth ([2]; 100 µM) of the same molecule?
**A.** -33.1% (active)

**Q.** What about the growth ([3]; 10 µM) of the same molecule?
**A.** 110% and 56.4%

**Q.** What about the growth ([3]; 100 µM) of the same molecule?
**A.** -11.9% (active)

**Q.** And the growth ([4]; 10 µM)?
**A.** 94.7% and 102% and 104%

**Q.** What about the growth ([4]; 100 µM) of the same molecule?
**A.** -39.7% (active)

**Q.** What about the growth ([5]; 10 µM) of the same molecule?
**A.** 92.5% and 90.9% and 57.7%

**Q.** And the growth ([5]; 100 µM)?
**A.** -78.9% (active)

**Q.** What about the growth ([6]; 10 µM) of the same molecule?
**A.** 88.2% and 78.4% and 96.9%

**Q.** What about the growth ([6]; 100 µM) of the same molecule?
**A.** 19.8%

**Q.** And the growth ([7]; 10 µM)?
**A.** 100% and 98.8% and 96.3%

**Q.** And the growth ([7]; 100 µM)?
**A.** 15.3%

**Q.** What about the growth ([8]; 10 µM) of the same molecule?
**A.** 95.4% and 96.5% and 77.9%

**Q.** And the growth ([8]; 100 µM)?
**A.** -67.5% (active)

**Q.** And the growth ([9]; 10 µM)?
**A.** 115% and 117% and 90.6%

**Q.** And the growth ([9]; 100 µM)?
**A.** 22.9%

**Q.** What about the growth ([10]; 10 µM) of the same molecule?
**A.** 104% and 95.6% and 119%

**Q.** What about the growth ([10]; 100 µM) of the same molecule?
**A.** 69.7%

**Q.** Which results are given for `CC1=CC(O)C2CC1C2(C)C` (stereo not drawn)?
**A.** growth ([1]; 10 µM unless noted): 108% and 122%; growth ([2]; 10 µM unless noted): 96.6% and 93.4%; growth ([3]; 10 µM unless noted): 97.6% and 107%; growth ([4]; 10 µM unless noted): 99.1% and 110%; growth ([5]; 10 µM unless noted): 115% and 104%; growth ([6]; 10 µM unless noted): 104% and 113%; growth ([7]; 10 µM unless noted): 103%; growth ([8]; 10 µM unless noted): 99.8% and 110%; growth ([9]; 10 µM unless noted): 95.9% and 110%; growth ([10]; 10 µM unless noted): 97.3% and 109%
